# BJeLR lethal: BJeLR cell viability loss | inhibition, % (no concentration beside the values) | 300,000 compounds, 0.17% hits | BJeLR (HRASV12) viability, CellTiter-Glo ATP luminescence, 48 h | AID 1554; in the data active = inhibition above about 50%
# SSB-PriA inh: K. pneumoniae PriA-SSBct interaction inhibition; AID 1272365; 430,000 compounds, 0.6% hits; AlphaScreen SSBct-PriA binding, biotinylated peptide; inhibition, % at 33 µM; in the data active = inhibition mostly above about 37%, no sharp cut-off; inactive = mostly below about 20%
# SARS 3CLpro inh: SARS-CoV 3CLpro protease inhibition; recombinant SARS-CoV 3CLpro, quenched FRET peptide cleavage; inhibition, % at 6 µM; 290,000 compounds, 0.14% hits; AID 1706; in the data active = inhibition above about 12%
# PrPC surface inh: reduces human prion protein on the cell surface; P04156; inhibition, % at 13.8 µM; 370,000 compounds, 0.43% hits; cell surface PrPC, TR-FRET read-out; AID 720596; in the data active = inhibition above about 24%
# PrP UTR inh: suppresses PrP 5' UTR mRNA reporter expression. cell-based PrP 5' UTR mRNA reporter, plate reader. inhibition, % (no concentration beside the values). 340,000 compounds, 0.35% hits. AID 488862; in the data active = inhibition above about 52%
# Hits are given with their value; . = inactive; / = not tested or not shown. Rows were chosen to be rich in hits. Some 1.2% of all compounds tested hit in one or more screens of this group.
SMILES,BJeLR lethal,SSB-PriA inh,SARS 3CLpro inh,PrPC surface inh,PrP UTR inh
O=C(NCc1ccccc1)c1c(Cl)nc(Cl)c(Cl)c1Cl,70,.,.,.,.
S=C(N=Nc1ccccc1)NNc1ccccc1,.,72,.,.,.
Cc1onc(-c2c(Cl)cccc2Cl)c1C(N)=NOC(=O)C1CC1,/,.,/,/,/
S=c1[nH]nc(-c2ccccn2)n1N=Cc1ccc(Br)s1,/,79,/,/,/
COc1cc(OC)cc(-c2cc3nc(C)c(CCC(=O)NC(C)CCc4ccco4)c(C)n3n2)c1 (stereo not given),.,.,.,.,.
CCn1cc(NC(=O)Nc2ccc(OC(F)F)cc2)c2ccccc21,/,40,/,/,/
O=C(C[n+]1cc(Br)cc2ccccc21)c1ccccc1,.,.,.,.,.
COc1ccc(CCNC(=O)Cn2cnc(-c3ccc(OC)cc3)cc2=O)cc1,/,.,/,/,/
CN(C)CCOCCOc1ccc(Cl)cc1Br,.,.,.,.,.
CC1(C)COc2cc(NS(=O)(=O)c3ccc4c(c3)CCCC4)ccc2NC1=O,/,.,/,/,/
O=S(=O)(Nc1nccs1)c1ccc(Br)cc1,.,.,.,.,.
CSc1ccccc1C(=O)Nc1cc(C)nn1-c1nc2c(cnn2-c2ccc(F)cc2)c(=O)[nH]1,/,41,/,/,/
O=C(NCCSc1ncc(-c2ccccc2)[nH]1)C(=O)Nc1ccccc1[N+](=O)[O-],/,42,/,/,/
Cc1nc(-c2ccccc2)sc1CNC(=O)CNC(=O)c1ccccc1,/,.,/,/,/
COc1ccc(C(=O)/C=C/C(=O)N(CC(=O)NC2CCCCC2)Cc2ccccc2)c(O)c1,.,.,.,.,.
O=C(CCSc1ccccc1)Nc1nnc(Cc2cccs2)o1,/,.,/,/,/
COc1nn(C)cc1C(=O)N1CCCC(C(=O)N2CCN(c3cccc(Cl)c3)CC2)C1 (stereo not given),/,.,/,/,/
Cn1ccnc1SCC(=O)Nc1ccc(Oc2ccccc2)cc1,.,40,.,.,.
O=[N+]([O-])c1ccc(N2CCCCCC2)c2ncccc12,.,42.0,.,.,.
S=c1[nH]nc(-c2ccccn2)n1/N=C/c1cccs1,.,/,.,.,.
O=S(=O)(c1ccccc1Cl)N1CCN(c2ccc3nnc(C4CC4)n3n2)CC1,/,.,/,/,/
CC1CCN(c2oc(-c3ccccc3Cl)nc2C#N)CC1,.,49,.,.,.
COc1ccc(OC(=NS(=O)(=O)c2ccccc2)c2ccccc2)cc1,/,.,/,/,/
O=C(Nc1nc(-c2ccccn2)cs1)C12CC3CC(CC(O)(C3)C1)C2,.,76.4,.,.,.
N#CCCSc1ccccc1NC(=O)CCS(=O)(=O)c1ccccc1,/,.,/,/,/
SMILES,BJeLR lethal,SSB-PriA inh,SARS 3CLpro inh,PrPC surface inh,PrP UTR inh
COc1ccc(C2(C)NN=C3Sc4ccccc4N32)cc1 (stereo not given),/,41.0,/,/,/
CCOc1ccccc1NC(=O)CN1CCN(c2nccn2-c2cccc(Cl)c2)CC1,/,59,/,/,/
N#Cc1nc(-c2ccccc2Cl)oc1N1CCCCCC1,/,94,/,/,/
Cc1ccc(C(=O)C2=C(O)C(=O)N(Cc3cccnc3)C2c2cccc(Oc3ccccc3)c2)o1 (stereo not given),.,.,.,44,/
CC1(C)OC(=O)CC1C(=O)Nc1nc(-c2ccccn2)cs1 (stereo not given),/,104.0,/,/,/
O=C1C(=C(c2ccccc2)c2ccccc2)Nc2ccccc21,.,42,.,.,.
Cc1c(Cl)cccc1NC(=O)C(=O)NC[C@@H](c1cccnc1)N1CCc2ccccc2C1,/,.,/,/,/
Cc1nnc(SCC(=O)NCc2ccco2)n1-c1ccc(F)cc1,.,.,.,.,.
CS(=O)(=O)c1ccc(CC(=O)Nc2nnc(C3CCCO3)o2)cc1 (stereo not given),/,61,/,/,/
Brc1ccccc1/C=N/Nc1ccc2ccccc2n1,.,/,.,.,.
CCOc1ccccc1NC(=O)CN1CCCN(Cc2ccc(C)cc2)S1(=O)=O,/,.,/,/,/
Cc1nc2ccc(Cl)cc2c(-c2ccccc2)c1C(=O)/C=C/c1cccc(Br)c1,/,.,/,/,/
COc1cccc(N2C(N)=NC(N)=NC2(C)C)c1,79,.,.,.,.
O=C(c1csc(Nc2ccccc2)n1)N1CCN(c2ccccc2F)CC1,/,26.0,/,/,/
CC1CCCC/C1=N\Nc1ccc(S(N)(=O)=O)cc1[N+](=O)[O-] (stereo not given),.,/,.,.,.
O=c1/c(=C/c2cccc([N+](=O)[O-])c2)sc2nc(-c3ccncc3)nn12,/,.,/,/,/
